Measured values: PubChem BioAssay
Several values for one entry are separate records, joined by “and”; a condition that tells them apart may be missing. Equal entries are not always repeated. Activity calls are given as the source filed them.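 How the source made its calls, unless noted: active means normalized viability below 100% at a tested concentration; inactive means the rest.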

How the values were obtained:
[1] = stimulators of nuclear beta-catenin in C2C12, primary screen, imaging, WNT3A-conditioned medium, mouse C2C12, NPC library (AID 1117326; in the data active means nuclear beta-catenin stimulation mostly above about 4.2%, no sharp cut-off; inactive means mostly below about 10%); details: stronger effect = higher value
[2] = stimulators of insulin release from INS-1E, primary screen, cell-based, 5 mM glucose, NPC library (AID 1117329;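 active means compound raises insulin release from rat beta cells at 5 mM glucose, no numeric limit stated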); details: rat INS-1E insulin secretion, at 10 µM, stronger effect = higher value
[3] = growth inhibition of GSK3B-pretreated HCT116 cells – cell-based, CellTiter-Glo, 0.2 to 20 µM (AID 1117336;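 active means compounds lowering colon cancer cell viability after pretreatment blocking the GSK3B kinase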); details: HCT116 viability after GSK3B inhibitor, at 20 µM, stronger effect = higher value
[4] = inhibition of endothelial tube formation, primary screen, imaging, VEGF stimulated, CD31 staining, tube area, NPC library (AID 1117340;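 active means compound that reduces growth-factor-driven endothelial tube area in a mixed cell culture, no cutoff stated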); details: VEGF-stimulated ADSC/ECFC co-culture, at 10 µM, stronger effect = higher value
[5] = glucagon-like peptide 1 release enhancers, primary assay, NCI-H716 cell line, NPC library (AID 1117341;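 active means compound raises GLP1 secretion from the human gut endocrine cells, with no numeric limit stated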); details: NCI-H716 cells, at 10 µM, stronger effect = higher value
[6] = HCT116 colon cancer cell growth inhibition, primary screen, CellTiter-Glo luminescence, NPC library (AID 1117342;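 active means compounds that lower survival of HCT116 colon cancer cells in the luminescence readout, no numeric limit stated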); details: at 20 µM (top of the series)
[7] = CellTiter-Glo luminescent readout of SW480 viability loss, NPC library primary (AID 1117343;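 active means compounds that lower viability of the colon cancer cells in the luminescence readout, with no numeric limit stated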); details: CellTiter-Glo luminescence; at 20 µM (top of the series)
[8] = decreased DLD-1 cellular survival, CellTiter-Glo luminescent readout, NPC compound collection, primary HTS (AID 1117346;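 active means compounds that lower survival of DLD-1 colon cancer cells in the luminescence readout, no cutoff given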); details: DLD-1 viability, CellTiter-Glo luminescence; at 20 µM (top of the series)
[9] = biological target: 6-phosphogluconate dehydrogenase, decarboxylating (Homo sapiens) (UniProt P52209); assay: 6PGD enzyme inhibitors, primary screen, biochemical, human, recombinant enzyme, NADPH absorbance (AID 1159550;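 active means at least 20% inhibition of 6-phosphogluconate dehydrogenase activity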); details: recombinant 6PGD, NADPH absorbance 341 nm; at 10 µM; stronger effect = higher value
Sequence of 6-phosphogluconate dehydrogenase, decarboxylating (Homo sapiens) (P52209 whole entry, looked up): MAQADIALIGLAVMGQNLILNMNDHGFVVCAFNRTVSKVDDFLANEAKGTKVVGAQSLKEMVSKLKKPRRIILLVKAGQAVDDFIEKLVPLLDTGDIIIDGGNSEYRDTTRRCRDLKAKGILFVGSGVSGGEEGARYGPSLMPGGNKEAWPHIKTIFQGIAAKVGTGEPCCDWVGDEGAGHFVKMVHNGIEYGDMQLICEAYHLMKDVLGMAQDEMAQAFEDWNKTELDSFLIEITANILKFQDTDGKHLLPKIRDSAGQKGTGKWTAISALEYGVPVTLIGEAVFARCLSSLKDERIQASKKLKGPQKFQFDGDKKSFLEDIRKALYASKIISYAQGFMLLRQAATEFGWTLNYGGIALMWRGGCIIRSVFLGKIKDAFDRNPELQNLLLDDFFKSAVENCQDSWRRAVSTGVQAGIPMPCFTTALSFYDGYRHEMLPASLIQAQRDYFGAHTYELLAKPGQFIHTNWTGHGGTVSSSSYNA

[10] = modulation of C. elegans fzo-1 (AID 1259413; call rule not given here;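 further: fzo-1 mutant C. elegans worms in liquid wells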); details: C. elegans fzo-1 modulator screen, mean read-out; stronger effect = higher value
[11] = differential killing of epithelial or mesenchymal cells, primary screen, imaging, PC-3E GFP, TEM4-18 mCherry, co-culture (AID 1345086;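 active means compounds killing one labelled cell type while sparing the other, by normalised counts and ratio limits, not self-fluorescent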;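 further: cells exposed to compound for 72 h before imaging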;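 on red/green cell ratio (normalised): normalised mesenchymal count divided by normalised epithelial count so high means epithelial killing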); details: imaging cell counts, at 1 µM
[12] = survival rescue of mitochondrial mutant cells in low glucose, primary screen, MELAS cybrids, Rieske KO mouse fibroblasts, CellTiter-Glo (AID 1508586;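 active means mean z-score across replicates of 1.96 or higher in either the MELAS or the Rieske mutant cell line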;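 further: z relative to plate mean and SD of compound and empty wells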)
[13] = ovarian cancer cell viability with rucaparib, profiling panel, oncology-focused library, rucaparib conditional (AID 1508598); details: patient-derived ovarian cancer cells, CellTiter-Glo viability, 144 h, stronger effect = lower value
[14] = biological target: NAD(+) hydrolase SARM1 (Homo sapiens) (UniProt Q6SZW1); assay: SARM1 TIR NADase inhibitors, cell lysate, NAD-Glo luminescence (AID 1508614;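 active means compound whose remaining NAD level is above about 45 nM, limit read from the data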); details: SAM-TIR HEK293T lysate NADase, at 1 µM, stronger effect = higher value
Sequence of NAD(+) hydrolase SARM1 (Homo sapiens) (Q6SZW1 whole entry, looked up, the tested form may be a part): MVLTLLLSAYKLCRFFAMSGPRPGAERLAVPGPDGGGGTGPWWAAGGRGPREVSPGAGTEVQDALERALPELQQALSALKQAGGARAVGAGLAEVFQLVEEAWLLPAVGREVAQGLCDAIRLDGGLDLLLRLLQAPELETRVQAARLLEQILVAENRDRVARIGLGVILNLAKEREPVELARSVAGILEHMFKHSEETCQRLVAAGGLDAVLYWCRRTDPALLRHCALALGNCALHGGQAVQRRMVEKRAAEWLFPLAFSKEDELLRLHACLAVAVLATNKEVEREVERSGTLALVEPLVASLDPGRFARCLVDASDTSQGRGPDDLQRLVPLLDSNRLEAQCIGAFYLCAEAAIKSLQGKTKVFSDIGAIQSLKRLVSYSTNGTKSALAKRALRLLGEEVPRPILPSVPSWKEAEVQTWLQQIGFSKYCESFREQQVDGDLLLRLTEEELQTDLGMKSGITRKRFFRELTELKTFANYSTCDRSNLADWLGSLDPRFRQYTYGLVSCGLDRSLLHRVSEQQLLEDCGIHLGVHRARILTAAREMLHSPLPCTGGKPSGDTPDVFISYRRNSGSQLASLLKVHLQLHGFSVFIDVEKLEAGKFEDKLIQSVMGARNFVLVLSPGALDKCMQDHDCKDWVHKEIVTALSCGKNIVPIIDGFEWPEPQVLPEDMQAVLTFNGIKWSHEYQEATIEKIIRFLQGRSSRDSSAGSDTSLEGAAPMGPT

[15] = biological target: Mitogen-activated protein kinase 7 (Homo sapiens) (UniProt Q13164); assay: ERK5 transactivation activators in reporter cells, primary screen, cell-based, HTS (AID 1508626;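 active means luciferase signal above three times the same-plate solvent-only control wells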;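 further: luciferase driven by Gal4-ERK5 fusion binding five Gal4 sites before minimal TATA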); details: HeLa Gal4-ERK5 transactivation, 18 h, at 5 µM, stronger effect = higher value
Sequence of Mitogen-activated protein kinase 7 (Homo sapiens) (Q13164 whole entry, looked up, the tested form may be a part): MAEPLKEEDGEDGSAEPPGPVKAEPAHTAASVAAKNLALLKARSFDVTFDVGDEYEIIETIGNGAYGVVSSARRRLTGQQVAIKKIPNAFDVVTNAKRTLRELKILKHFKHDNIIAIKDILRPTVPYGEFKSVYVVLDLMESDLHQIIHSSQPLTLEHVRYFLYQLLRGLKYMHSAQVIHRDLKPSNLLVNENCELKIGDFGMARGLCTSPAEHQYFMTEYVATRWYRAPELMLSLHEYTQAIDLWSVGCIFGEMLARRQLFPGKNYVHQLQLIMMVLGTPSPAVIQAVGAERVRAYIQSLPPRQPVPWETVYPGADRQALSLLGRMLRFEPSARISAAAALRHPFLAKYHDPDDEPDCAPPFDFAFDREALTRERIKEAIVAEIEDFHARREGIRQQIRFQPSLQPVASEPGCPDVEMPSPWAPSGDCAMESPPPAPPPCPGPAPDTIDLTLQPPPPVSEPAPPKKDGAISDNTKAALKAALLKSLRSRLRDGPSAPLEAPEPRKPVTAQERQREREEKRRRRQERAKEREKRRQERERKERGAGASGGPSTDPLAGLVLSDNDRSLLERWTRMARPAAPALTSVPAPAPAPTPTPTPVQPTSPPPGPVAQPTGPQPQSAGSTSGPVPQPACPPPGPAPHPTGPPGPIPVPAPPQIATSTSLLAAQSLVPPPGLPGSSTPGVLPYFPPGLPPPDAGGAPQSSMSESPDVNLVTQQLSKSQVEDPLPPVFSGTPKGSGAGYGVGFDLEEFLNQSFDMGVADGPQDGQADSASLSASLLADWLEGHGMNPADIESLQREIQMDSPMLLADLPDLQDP

F380Y = assay: modulators of BK channel variants, profiling panel, selectivity assay, cell-based, U2OS BacMam, thallium flux, beta subunits (AID 1259406;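 active means thallium flux through the channel raised or lowered by more than 3 SD from vehicle-only wells, actives on both sides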;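 further: initial slope of Thallos dye fluorescence rise after thallium is added; log ratio against the mean of 0.3% DMSO vehicle wells on the same plate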); details: at 30 µM
F380Y/beta1 = assay: as above; details: at 30 µM
F380Y/beta2Delta = assay: as above; details: at 30 µM

O=C1CCC(N2C(=O)c3ccccc3C2=O)C(=O)N1 (stereo not drawn)
1.44: normalised cell number ([11]; measured here: mesenchymal TEM4-18 mCherry cell survival)
-0.261 and 0.0412 and -1.15: z-score ([12]; Rieske KO mouse fibroblast survival, CellTiter-Glo 72 h)
active: viability decrease (inhibition) [8] 53.7% | viability ([13]; at 0.000305 µM, OCI-C5x cells, without rucaparib) 95% | viability ([13]; at 0.000305 µM, OCI-P5x cells, with rucaparib 20 µM, 100% = cells with rucaparib alone) 99.4% | viability ([13]; at 0.00488 µM, OCI-C5x cells, without rucaparib) 99.5%
inactive: nuclear beta-catenin stimulation ([1]; at 10 µM) 2.4% | insulin secretion stimulation [2] 0.6% | viability decrease [3] -12.6% | tube area decrease [4] 5.6% | GLP1 secretion stimulation [5] -3.8% | inhibition of viability [6] 6.9% | viability decrease (inhibition) [7] 11.1% | inhibition [9] -1.45% | mean signal [10] 238 | red/green cell ratio (normalised) ([11]; actives lie on both sides, counts scaled to control wells, 1 = unselective) 1.17 | z-score ([12]; MELAS cybrid survival, CellTiter-Glo 48 h, stronger effect = higher value) -0.413 and 0.577 and -0.221 | viability ([13]; at 0.000305 µM, OCI-C5x cells, with rucaparib 10 µM, 100% = cells with rucaparib alone) 117% | viability ([13]; at 0.000305 µM, OCI-P5x cells, without rucaparib) 103% | viability ([13]; at 0.00122 µM, OCI-C5x cells, with rucaparib 10 µM, 100% = cells with rucaparib alone) 108% | viability ([13]; at 0.00122 µM, OCI-C5x cells, without rucaparib) 102% | viability ([13]; at 0.00122 µM, OCI-P5x cells, with rucaparib 20 µM, 100% = cells with rucaparib alone) 100% | viability ([13]; at 0.00122 µM, OCI-P5x cells, without rucaparib) 109% | viability ([13]; at 0.00488 µM, OCI-C5x cells, with rucaparib 10 µM, 100% = cells with rucaparib alone) 110% | viability ([13]; at 0.00488 µM, OCI-P5x cells, with rucaparib 20 µM, 100% = cells with rucaparib alone) 112% | viability ([13]; at 0.00488 µM, OCI-P5x cells, without rucaparib) 106% | viability ([13]; at 0.0195 µM, OCI-C5x cells, with rucaparib 10 µM, 100% = cells with rucaparib alone) 111% | viability ([13]; at 0.0195 µM, OCI-C5x cells, without rucaparib) 109% | viability ([13]; at 0.0195 µM, OCI-P5x cells, with rucaparib 20 µM, 100% = cells with rucaparib alone) 112% | viability ([13]; at 0.0195 µM, OCI-P5x cells, without rucaparib) 111% | viability ([13]; at 0.0781 µM, OCI-C5x cells, with rucaparib 10 µM, 100% = cells with rucaparib alone) 113% | viability ([13]; at 0.0781 µM, OCI-C5x cells, without rucaparib) 104% | viability ([13]; at 0.0781 µM, OCI-P5x cells, with rucaparib 20 µM, 100% = cells with rucaparib alone) 107% | viability ([13]; at 0.0781 µM, OCI-P5x cells, without rucaparib) 115% | viability ([13]; at 0.313 µM, OCI-C5x cells, with rucaparib 10 µM, 100% = cells with rucaparib alone) 114% | viability ([13]; at 0.313 µM, OCI-C5x cells, without rucaparib) 109% | viability ([13]; at 0.313 µM, OCI-P5x cells, with rucaparib 20 µM, 100% = cells with rucaparib alone) 112% | viability ([13]; at 0.313 µM, OCI-P5x cells, without rucaparib) 119% | viability ([13]; at 1.25 µM, OCI-C5x cells, with rucaparib 10 µM, 100% = cells with rucaparib alone) 114% | viability ([13]; at 1.25 µM, OCI-C5x cells, without rucaparib) 103% | viability ([13]; at 1.25 µM, OCI-P5x cells, with rucaparib 20 µM, 100% = cells with rucaparib alone) 116% | viability ([13]; at 1.25 µM, OCI-P5x cells, without rucaparib) 117% | viability ([13]; at 5 µM, OCI-C5x cells, with rucaparib 10 µM, 100% = cells with rucaparib alone) 116% | viability ([13]; at 5 µM, OCI-C5x cells, without rucaparib) 108% | viability ([13]; at 5 µM, OCI-P5x cells, with rucaparib 20 µM, 100% = cells with rucaparib alone) 114% | viability ([13]; at 5 µM, OCI-P5x cells, without rucaparib) 115% | remaining NAD [14] 10 nM | luciferase signal [15] 36 AU | log fold change Tl+ flux (F380Y) -0.00432 | log fold change Tl+ flux (F380Y/beta1) -0.0788 | log fold change Tl+ flux (F380Y/beta2Delta) -0.0091
1.23: normalised cell number ([11]; measured here: epithelial PC-3E GFP cell survival)
2.1%: nuclear beta-catenin stimulation ([1]; stimulation, at 2 µM)
